Measurements reported in PubChem BioAssay.
Inconclusive results are not listed. Calls of active or inactive are those of the source.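 The calls were made as follows, unless noted: active = efflux inhibition above 0.42, the validation set average plus 4 SD; inconclusive = no clear call, values can overlap the other calls; inactive = the rest.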

Columns and labels:
[1] = yeast TOR pathway RPL19A-GFP modulators, primary screen, cell-based, S. cerevisiae, multiplex flow cytometry (AID 1862; in the data active = percent of DMSO control GFP below about 86%;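 also: lower values mimic rapamycin by blocking the RPL19A rise seen in DMSO cells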); details: S. cerevisiae RPL19A-GFP strain, flow cytometry fluorescence, 3 h; at 10 µM; stronger effect = lower value
[2] = modulators of MEP2-GFP levels in yeast, primary screen, S. cerevisiae, multiplex flow cytometry (AID 1867;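 active = GFP response, as percent of the DMSO control, above the screen-wide mean plus 3 SD, about 139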;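 also: median GFP channel fluorescence of barcode-gated MEP2-GFP cells measured by flow cytometry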); details: S. cerevisiae MEP2-GFP strain, 3 h, at 10 µM, stronger effect = higher value, 100% means same as DMSO wells
[3] = modulators of CIT2-GFP expression in yeast, primary screen, S. cerevisiae, GFP fusion, multiplex flow cytometry (AID 1870;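 active = percent response above a set limit, the screen-wide mean plus 3 SD, cut at about 130% in these data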;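 also: barcoded CIT2-GFP strain pooled with four other GFP strains with rapamycin as positive control; median GFP fluorescence per well over plate mean of DMSO wells so 100% = DMSO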); details: 3 h, at 10 µM, stronger effect = higher value
[4] = modulators of LAP4-GFP expression in yeast, primary screen, S. cerevisiae, multiplex flow cytometry (AID 1873;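 active = GFP signal, as percent of the solvent control, above the screen mean plus 3 SD, about 149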); details: 3 h, at 10 µM, stronger effect = higher value
[5] = modulators of AGP1-GFP expression in yeast TOR pathway, primary screen, cell-based, multiplex flow cytometry, S. cerevisiae (AID 1887;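 active = GFP signal above the screen-wide mean plus 3 SD, that is over about 124.5% of the solvent control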;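 also: AGP1-GFP fusion strain of S. cerevisiae within a five-strain barcoded multiplex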); details: 3 h, at 10 µM, stronger effect = higher value
[6] = inhibitors of CD8+ T cell-vesicle binding, pilot screen, LFA-1/ICAM-1 modulator project, MLPCN validation set, flow cytometry (AID 2523;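 active = response below a set limit, under 55% cells CD8-positive and vesicle-bound, and CD8 cells' 90th-percentile brightness under 279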;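 as to vesicle binding response: mean PE anti-B7-1 fluorescence of CD8+ cells relative to row control; 100% = QL9-loaded vesicles with DMSO vehicle in the same plate row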); details: 2C mouse CD8+ T cells, at 7 µM, stronger effect = lower value; double positive events: measured here: CD8+/vesicle+ event percentage
[7] = target: Integrin beta-1 (Homo sapiens) + Integrin alpha-4 (Homo sapiens) (UniProt P13612+P05556); assay: inhibition of HUTS-21 binding to VLA-4, pilot screen, VLA-4 allosteric modulator project, U937 cells, HUTS-21 mAb, flow cytometry, validation set (AID 2674;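 active = inhibition above 50%, about 3 SD of the validation set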;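 also: antibody binding induced by the VLA-4 ligand LDV present at three times its Kd; 0% = LDV ligand with antibody and no compound and 100% = antibody without LDV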); details: HUTS-21 LIBS mAb binding, at 6.7 µM, stronger effect = higher value, binding induced by LDV ligand
[8] = superoxide lowering in aged yeast cells, pilot screen, validation compound set (AID 2706;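 active = superoxide response below 65% of plate, a cut near 3 SD across the whole screen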;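 also: yeast exposed to compound for one week at 30 degrees C before staining; 100% = mean of all compound wells on the same plate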); details: S. cerevisiae aging, superoxide DHE fluorescence; at 10 µM; stronger effect = lower value
[9] = target: Beta-adrenergic receptor kinase 1 (Homo sapiens) (UniProt P25098); assay: GRK2 binders displacing RNA aptamer, biochemical, validation, human GRK2, bead flow cytometry (AID 488806;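 active = aptamer binding inhibition above 30%, about 3 SD of noise from non-fluorescent compounds; inactive = inhibition at or below 30%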); details: bead-bound GRK2, FAM-aptamer displacement, at 10 µM, stronger effect = higher value
[10] = target: Beta-2 adrenergic receptor (Homo sapiens) (UniProt P07550); assay: beta2AR agonists driving receptor internalization, pilot screen, cell-based, FAP fluorogen, flow cytometry, validation set (AID 504459;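 active = percent response above 42, roughly 3 SD of non-fluorescent test compounds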;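 also: agonist-driven loss of surface beta2AR via internalization measured by FAP dye flow cytometry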); details: Am2.2-beta2AR cells, FAP surface receptor flow cytometry; at 10 µM; stronger effect = higher value
[11] = target: AP-2 complex subunit beta (Homo sapiens) (UniProt P63010); assay: inhibitors of arrestin peptide binding to AP2, pilot screen, biochemical, validation set, GST-AP2 beads, flow cytometry (AID 504541;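 active = inhibition above 54%, about 3 SD of non-fluorescent compounds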;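 also: AP2 carries R879A mutation and is captured from E. coli lysate; bead-bound FITC arrestin peptide fluorescence measuring arrestin peptide binding to AP2; 0% = DMSO wells and 100% = excess unlabeled arrestin peptide control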); details: FITC arrestin peptide, at 10 µM, stronger effect = higher value, AP2 beta2 appendage fragment, R879A mutant
[12] = yeast V-ATPase proton transport modulators, S. cerevisiae, pHLuorin, HTS validation (AID 504600; in the data active = response above about 15%;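 also: plate controls were DMSO for no effect and reference compound for full effect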); details: S. cerevisiae pHLuorin cytosolic pH, at 10 µM, stronger effect = higher value
[13] = test system: anti-desmoglein-3 scFv antibody binding to human DSG3; assay: inhibitors of anti-DSG3 scFv binding to DSG3, pilot screen, biochemical, validation compound set, bead-based, flow cytometry (AID 588368;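 active = binding below the plate cutoff, the plate median minus 3 SD, with a reading above zero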;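 also: signal is the median channel fluorescence of bead-bound GFP antibody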); details: Protein G beads, DSG3-Fc, scFv-GFP binding, at 10 µM, stronger effect = lower value
[14] = inhibitors of fungal efflux pumps CDR1, CDR2, MDR1, pilot screen, validation compound set, multiplex, phenotypic (AID 588506);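 also: Nile Red retained in cells so higher fluorescence means more efflux inhibition; 0 = negative control wells and 1 = enniatin B 25 µM full block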; details: S. cerevisiae pump-expressing triplex, Nile Red efflux flow cytometry; at 10 µM; stronger effect = higher value; the pumps come from Candida albicans
[15] = target: ATP-binding cassette sub-family B member 6 (Homo sapiens) (UniProt Q9NP58); assay: ABCB6 transporter inhibitors, pilot screen, K562-ABCB6 cells, flow cytometry, validation set (AID 588550;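 active = inhibition above the screen-wide mean plus 3 SD, about 51%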;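 also: 0% = DMSO wells and 100% = benzethonium chloride 70 µM positive control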); details: K562-ABCB6 porphyrin accumulation, 1 h, at 10 µM, stronger effect = higher value
[16] = promoters of myeloid differentiation in arrested cells, primary screen, cell-based, GFP/MAC1 double positive, flow cytometry, validation set (AID 588685;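 active = differentiation response of at least 50%, scaled between solvent and reference control, from cells with both markers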;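 also: compound exposure lasts four days before antibody staining and flow analysis; 0% = DMSO wells and 100% = 5 µM fulvestrant positive control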); details: ER-HoxA9 marrow cells, stronger effect = higher value, normalized: vehicle 0, fulvestrant 100

Sequence of ATP-binding cassette sub-family B member 6 (Homo sapiens) (Q9NP58 whole entry, looked up): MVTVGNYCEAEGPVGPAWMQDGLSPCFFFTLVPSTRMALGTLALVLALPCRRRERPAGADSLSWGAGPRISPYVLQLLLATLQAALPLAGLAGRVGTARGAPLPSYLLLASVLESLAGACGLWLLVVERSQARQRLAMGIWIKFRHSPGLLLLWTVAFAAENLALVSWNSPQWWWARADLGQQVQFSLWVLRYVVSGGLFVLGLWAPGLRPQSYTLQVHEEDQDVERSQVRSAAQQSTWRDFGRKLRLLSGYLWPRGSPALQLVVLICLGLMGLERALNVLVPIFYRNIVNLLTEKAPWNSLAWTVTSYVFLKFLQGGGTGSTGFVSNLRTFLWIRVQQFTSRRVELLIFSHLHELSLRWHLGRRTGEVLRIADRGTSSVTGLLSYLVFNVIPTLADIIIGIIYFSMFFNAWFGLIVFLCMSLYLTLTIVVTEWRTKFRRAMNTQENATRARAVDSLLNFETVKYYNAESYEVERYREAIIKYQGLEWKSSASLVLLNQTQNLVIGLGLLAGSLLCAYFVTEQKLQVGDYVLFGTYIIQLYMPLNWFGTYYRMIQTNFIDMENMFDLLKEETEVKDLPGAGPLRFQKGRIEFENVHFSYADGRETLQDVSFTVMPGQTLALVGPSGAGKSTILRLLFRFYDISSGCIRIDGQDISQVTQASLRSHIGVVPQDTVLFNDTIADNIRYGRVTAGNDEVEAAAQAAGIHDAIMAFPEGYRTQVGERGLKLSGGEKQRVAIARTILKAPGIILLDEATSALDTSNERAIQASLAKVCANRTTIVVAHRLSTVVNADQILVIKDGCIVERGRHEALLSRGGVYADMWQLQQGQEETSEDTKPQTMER
Sequence of Beta-2 adrenergic receptor (Homo sapiens) (P07550 whole entry, looked up): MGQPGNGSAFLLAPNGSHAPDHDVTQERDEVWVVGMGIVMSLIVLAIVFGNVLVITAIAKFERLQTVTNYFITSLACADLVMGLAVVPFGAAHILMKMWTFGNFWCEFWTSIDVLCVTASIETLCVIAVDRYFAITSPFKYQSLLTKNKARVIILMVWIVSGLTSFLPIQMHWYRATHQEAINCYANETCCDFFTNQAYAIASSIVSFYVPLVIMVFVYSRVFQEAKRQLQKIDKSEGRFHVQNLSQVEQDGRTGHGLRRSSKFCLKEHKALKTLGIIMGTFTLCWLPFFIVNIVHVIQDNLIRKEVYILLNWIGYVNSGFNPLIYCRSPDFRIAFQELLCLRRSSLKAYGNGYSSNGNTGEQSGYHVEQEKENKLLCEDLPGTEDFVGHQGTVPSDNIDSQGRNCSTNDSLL
Sequence of Beta-adrenergic receptor kinase 1 (Homo sapiens) (P25098 whole entry, looked up): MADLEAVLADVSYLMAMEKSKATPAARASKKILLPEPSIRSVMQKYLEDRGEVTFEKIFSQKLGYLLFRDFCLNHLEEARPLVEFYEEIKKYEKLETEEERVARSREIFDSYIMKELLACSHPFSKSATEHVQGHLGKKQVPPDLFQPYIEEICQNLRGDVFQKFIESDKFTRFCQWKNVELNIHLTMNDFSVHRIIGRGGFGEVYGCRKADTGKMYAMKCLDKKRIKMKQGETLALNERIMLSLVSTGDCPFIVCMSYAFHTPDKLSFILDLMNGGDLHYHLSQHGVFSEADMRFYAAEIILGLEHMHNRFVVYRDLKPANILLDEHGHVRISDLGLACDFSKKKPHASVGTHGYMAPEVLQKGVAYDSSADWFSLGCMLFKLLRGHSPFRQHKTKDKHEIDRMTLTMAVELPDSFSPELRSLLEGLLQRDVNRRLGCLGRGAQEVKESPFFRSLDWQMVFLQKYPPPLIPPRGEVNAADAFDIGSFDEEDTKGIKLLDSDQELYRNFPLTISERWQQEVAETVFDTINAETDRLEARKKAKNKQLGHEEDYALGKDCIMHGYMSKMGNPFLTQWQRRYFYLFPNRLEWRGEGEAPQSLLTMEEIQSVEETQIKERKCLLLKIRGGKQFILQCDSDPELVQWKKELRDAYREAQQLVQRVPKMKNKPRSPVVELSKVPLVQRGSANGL
Sequence of Integrin beta-1 (Homo sapiens) + Integrin alpha-4 (Homo sapiens) (P05556 whole entry, looked up): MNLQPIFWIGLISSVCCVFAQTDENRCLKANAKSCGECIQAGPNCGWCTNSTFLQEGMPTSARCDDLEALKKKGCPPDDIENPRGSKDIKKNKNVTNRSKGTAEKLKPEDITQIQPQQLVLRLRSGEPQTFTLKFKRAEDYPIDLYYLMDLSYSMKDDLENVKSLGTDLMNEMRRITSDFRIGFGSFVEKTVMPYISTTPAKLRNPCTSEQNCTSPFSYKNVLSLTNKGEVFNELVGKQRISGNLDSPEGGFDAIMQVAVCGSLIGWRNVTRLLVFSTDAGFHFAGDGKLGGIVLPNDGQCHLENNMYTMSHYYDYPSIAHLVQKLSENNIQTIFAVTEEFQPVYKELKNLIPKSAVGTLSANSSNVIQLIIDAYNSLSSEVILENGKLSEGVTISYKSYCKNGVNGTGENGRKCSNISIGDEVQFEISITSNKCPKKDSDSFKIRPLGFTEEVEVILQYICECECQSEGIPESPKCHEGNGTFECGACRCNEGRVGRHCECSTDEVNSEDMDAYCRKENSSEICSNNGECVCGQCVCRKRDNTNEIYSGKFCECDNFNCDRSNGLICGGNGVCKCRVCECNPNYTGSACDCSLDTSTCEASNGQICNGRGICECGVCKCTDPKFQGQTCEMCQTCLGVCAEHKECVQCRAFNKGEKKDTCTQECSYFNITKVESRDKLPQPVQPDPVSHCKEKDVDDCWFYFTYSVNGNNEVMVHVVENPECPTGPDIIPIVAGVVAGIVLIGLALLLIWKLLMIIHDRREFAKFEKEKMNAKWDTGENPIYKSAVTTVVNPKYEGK
Sequence of Integrin beta-1 (Homo sapiens) + Integrin alpha-4 (Homo sapiens) (P13612 whole entry, looked up): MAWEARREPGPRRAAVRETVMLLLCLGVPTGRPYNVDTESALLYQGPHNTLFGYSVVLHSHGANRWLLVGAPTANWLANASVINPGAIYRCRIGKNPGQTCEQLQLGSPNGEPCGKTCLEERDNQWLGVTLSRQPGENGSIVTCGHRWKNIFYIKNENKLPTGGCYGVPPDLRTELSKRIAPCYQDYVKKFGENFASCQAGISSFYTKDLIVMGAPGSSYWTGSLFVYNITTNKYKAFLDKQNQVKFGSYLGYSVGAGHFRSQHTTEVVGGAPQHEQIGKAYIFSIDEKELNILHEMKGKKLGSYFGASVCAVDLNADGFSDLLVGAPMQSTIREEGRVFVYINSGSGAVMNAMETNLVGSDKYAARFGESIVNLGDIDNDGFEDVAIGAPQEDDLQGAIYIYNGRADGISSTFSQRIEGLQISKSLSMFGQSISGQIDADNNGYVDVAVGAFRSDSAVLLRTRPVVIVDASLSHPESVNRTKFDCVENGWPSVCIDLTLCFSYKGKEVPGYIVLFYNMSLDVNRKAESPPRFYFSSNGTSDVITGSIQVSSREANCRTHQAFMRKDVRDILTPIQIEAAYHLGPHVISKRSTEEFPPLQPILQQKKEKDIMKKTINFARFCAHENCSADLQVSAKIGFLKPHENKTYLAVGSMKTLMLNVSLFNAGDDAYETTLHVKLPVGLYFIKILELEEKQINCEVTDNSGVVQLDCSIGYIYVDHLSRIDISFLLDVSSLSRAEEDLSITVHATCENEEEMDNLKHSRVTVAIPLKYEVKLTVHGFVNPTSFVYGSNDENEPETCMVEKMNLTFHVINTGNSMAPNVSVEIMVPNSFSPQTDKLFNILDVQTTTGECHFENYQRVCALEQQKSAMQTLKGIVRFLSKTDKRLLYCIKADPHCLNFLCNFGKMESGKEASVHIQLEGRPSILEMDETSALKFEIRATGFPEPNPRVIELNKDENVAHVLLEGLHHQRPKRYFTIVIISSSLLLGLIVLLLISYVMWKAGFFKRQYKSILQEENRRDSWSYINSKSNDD
Sequence of AP-2 complex subunit beta (Homo sapiens) (P63010 whole entry, looked up, the tested form may be a part, one chain of several): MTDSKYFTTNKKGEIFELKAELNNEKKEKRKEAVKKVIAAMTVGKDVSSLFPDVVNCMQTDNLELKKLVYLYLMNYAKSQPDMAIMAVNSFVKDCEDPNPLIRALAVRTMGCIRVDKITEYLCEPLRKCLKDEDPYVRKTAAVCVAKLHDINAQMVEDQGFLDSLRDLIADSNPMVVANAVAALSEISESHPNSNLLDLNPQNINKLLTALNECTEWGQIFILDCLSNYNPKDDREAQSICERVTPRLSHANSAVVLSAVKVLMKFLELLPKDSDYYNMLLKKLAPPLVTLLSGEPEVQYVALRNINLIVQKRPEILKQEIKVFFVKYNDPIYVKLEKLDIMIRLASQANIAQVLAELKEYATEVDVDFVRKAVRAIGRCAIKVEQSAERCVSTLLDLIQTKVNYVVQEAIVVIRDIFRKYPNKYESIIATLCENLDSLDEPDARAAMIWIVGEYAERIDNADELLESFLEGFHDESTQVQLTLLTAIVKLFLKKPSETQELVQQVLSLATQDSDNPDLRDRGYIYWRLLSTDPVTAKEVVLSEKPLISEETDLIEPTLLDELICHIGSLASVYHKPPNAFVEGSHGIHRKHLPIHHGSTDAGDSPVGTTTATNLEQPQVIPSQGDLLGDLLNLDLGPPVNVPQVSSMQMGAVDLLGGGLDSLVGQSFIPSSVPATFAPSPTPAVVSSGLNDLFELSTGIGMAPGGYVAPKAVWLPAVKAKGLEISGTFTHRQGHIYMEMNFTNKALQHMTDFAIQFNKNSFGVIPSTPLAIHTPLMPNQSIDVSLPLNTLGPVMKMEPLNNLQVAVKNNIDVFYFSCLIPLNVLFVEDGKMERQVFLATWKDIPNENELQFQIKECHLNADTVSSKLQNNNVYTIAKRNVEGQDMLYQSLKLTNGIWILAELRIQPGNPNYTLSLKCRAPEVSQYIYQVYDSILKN

SMILES	percent of DMSO control GFP [1]	GFP response vs DMSO [2]	percent response of DMSO control [3]	GFP response vs DMSO [4]	GFP response, % of DMSO [5]	double positive events [6] [%]	vesicle binding response [6]	inhibition [7]	superoxide response (% of plate) [8]	aptamer binding inhibition [9]	response [10]	inhibition [11]	response [12]	binding (% of control) [13]	efflux inhibition (fraction of control) [14]	inhibition [15]	differentiation response [16]
CCc1cc2c(=O)c(-c3nc(C)cs3)c(CCCC(=O)O)oc2cc1O	103% (inactive)	108% (inactive)	102% (inactive)	98% (inactive)	100% (inactive)	54.4	39.1% (active)	1.62% (inactive)	105% (inactive)	2% (inactive)	-4.49% (inactive)	-6.82% (inactive)	-0.76% (inactive)	114% (inactive)	-0.2 (inactive)	-3% (inactive)	2.2% (inactive)
CN(Cc1c(C(=O)N(C)Cc2ccccc2)nc2ccccn12)CC1Cc2ccccc2O1 (stereo not drawn)	98.4% (inactive)	104% (inactive)	98.2% (inactive)	89.4% (inactive)	93.7% (inactive)	61.4	2590% (inactive)	-11.8% (inactive)	105% (inactive)	3% (inactive)	0.21% (inactive)	-19.1% (inactive)	-0.37% (inactive)	98.2% (inactive)	0.17 (inactive)	14% (inactive)	-2.64% (inactive)
CCOc1ccc2[nH]c3c(=O)n(CCc4ccc(OC)cc4)cnc3c2c1	99.5% (inactive)	112% (inactive)	90.1% (inactive)	120% (inactive)	101% (inactive)	61.3	211% (inactive)	6.4% (inactive)	99.7% (inactive)	0% (inactive)	0.24% (inactive)	-8.18% (inactive)	65.9% (active)	102% (inactive)	0.12 (inactive)	5% (inactive)	29.6% (inactive)
O=C(NCc1ccc(N2CCCC2=O)cc1)c1ccc(F)cc1	103% (inactive)	106% (inactive)	100% (inactive)	99.5% (inactive)	116% (inactive)	62.5	211% (inactive)	17.6% (inactive)	101% (inactive)	3% (inactive)	-6.33% (inactive)	6.32% (inactive)	-1.49% (inactive)	107% (inactive)	-0.04 (inactive)	2% (inactive)	1.91% (inactive)
CCc1cc2c(=O)c(-c3ccc4c(c3)OCCO4)coc2c(CN2CCCCC2C)c1O (stereo not drawn)	103% (inactive)	98.6% (inactive)	91.8% (inactive)	103% (inactive)	109% (inactive)	63.4	177% (inactive)	14.2% (inactive)	65.8% (inactive)	2% (inactive)	-18.8% (inactive)	9.88% (inactive)	3.99% (inactive)	112% (inactive)	-0.04 (inactive)	-2% (inactive)	15.7% (inactive)
CC(C)(C)N(Cc1ccccc1)C(=O)c1ccc(Br)o1	103% (inactive)	102% (inactive)	95.7% (inactive)	107% (inactive)	101% (inactive)	63.4	147% (inactive)	-7.08% (inactive)	101% (inactive)	6% (inactive)	-22.8% (inactive)	4.28% (inactive)	-8.19% (inactive)	97.1% (inactive)	0.04 (inactive)	6% (inactive)	-11.9% (inactive)
C[C@]12CCC3C(CC=C4C[C@@H](O)CC[C@@]43C)C1CCC2[C@]1(C)CCC(=O)O1 (stereo partly drawn)	102% (inactive)	97.4% (inactive)	109% (inactive)	84.6% (inactive)	95.7% (inactive)	57	164% (inactive)	0.94% (inactive)	100% (inactive)	4% (inactive)	1.67% (inactive)	-4.51% (inactive)	-0.48% (inactive)	103% (inactive)	0.48 (active)	9% (inactive)	-15.2% (inactive)
CCN(CC)c1ccc([C@H]2[C@@H]3CCCC[C@]3(O)CCN2CC(=O)NCc2ccco2)cc1	97.4% (inactive)	108% (inactive)	91% (inactive)	121% (inactive)	98.5% (inactive)	60.3	190% (inactive)	-25% (inactive)	95.1% (inactive)	4% (inactive)	47.5% (active)	-7.96% (inactive)	25.9% (active)	99.5% (inactive)	0.33 (inactive)	8% (inactive)	-7.2% (inactive)
O=Cc1ccc(OC(=O)c2cccnc2)cc1	101% (inactive)	91.9% (inactive)	107% (inactive)	78.6% (inactive)	99.5% (inactive)	58.7	209% (inactive)	2.3% (inactive)	98.5% (inactive)	1% (inactive)	-10.5% (inactive)	-1.7% (inactive)	1.76% (inactive)	93% (inactive)	0.05 (inactive)	4% (inactive)	16.8% (inactive)
CC(=O)N1CCN(c2ccc(OC[C@H]3CO[C@](Cn4ccnc4)(c4ccc(Cl)cc4Cl)O3)cc2)CC1	105% (inactive)	108% (inactive)	111% (inactive)	109% (inactive)	111% (inactive)	63.3	188% (inactive)	4.27% (inactive)	100% (inactive)	-2% (inactive)	0.01% (inactive)	6.3% (inactive)	-2.33% (inactive)	98.1% (inactive)	0.59 (active)	-9% (inactive)	-10.4% (inactive)
CCn1c(N2CCN(CC(=O)c3c(C)n(C)c4ccc(OC)cc34)CC2)nc2c1c(=O)[nH]c(=O)n2C	101% (inactive)	104% (inactive)	97.8% (inactive)	91.4% (inactive)	99.9% (inactive)	60	206% (inactive)	-18.1% (inactive)	100% (inactive)	1% (inactive)	-1.41% (inactive)	12.1% (inactive)	-2.91% (inactive)	101% (inactive)	-0.26 (inactive)	23% (inactive)	-2.69% (inactive)
COc1cc(OC)c2c(C)c(Cl)c(=O)oc2c1	102% (inactive)	104% (inactive)	105% (inactive)	113% (inactive)	99.1% (inactive)	56.7	92.7% (inactive)	2.66% (inactive)	90.2% (inactive)	-3% (inactive)	-6.2% (inactive)	-8.58% (inactive)	1.24% (inactive)	100% (inactive)	-0.1 (inactive)	-9% (inactive)	0.24% (inactive)
COc1ccc(-c2c[n+](CC(=O)OC3CC(C)CCC3C(C)C)c3n2CCC3)cc1 (stereo not drawn)	99.5% (inactive)	105% (inactive)	102% (inactive)	97% (inactive)	98.6% (inactive)	57.8	42.8% (inactive)	5.61% (inactive)	97.3% (inactive)	-6% (inactive)	-0.25% (inactive)	-5.29% (inactive)	8.78% (inactive)	108% (inactive)	0.28 (inactive)	6% (inactive)	-3.11% (inactive)
O=C(NCc1ccc(N2CCCC2=O)cc1)c1cccc(Cl)c1	102% (inactive)	101% (inactive)	111% (inactive)	105% (inactive)	99.4% (inactive)	57.4	215% (inactive)	-1.49% (inactive)	101% (inactive)	1% (inactive)	-4.33% (inactive)	7.63% (inactive)	-1.49% (inactive)	106% (inactive)	-0.14 (inactive)	0% (inactive)	-5.62% (inactive)
O=C1c2ccccc2N2C(=O)c3ccccc3C2N1Cc1ccco1 (stereo not drawn)	104% (inactive)	104% (inactive)	110% (inactive)	103% (inactive)	89.8% (inactive)	61	140% (inactive)	-2.43% (inactive)	95.6% (inactive)	0% (inactive)	-16.2% (inactive)	-5.51% (inactive)	-3.39% (inactive)	99.6% (inactive)	0.03 (inactive)	-8% (inactive)	-1.65% (inactive)
COc1ccc2oc(=O)c(C(=O)Nc3ccccc3-c3ccccc3)cc2c1	101% (inactive)	104% (inactive)	99% (inactive)	97.1% (inactive)	113% (inactive)	64.5	167% (inactive)	2.29% (inactive)	94.6% (inactive)	4% (inactive)	13.6% (inactive)	85% (active)	-7.05% (inactive)	97.4% (inactive)	0 (inactive)	6% (inactive)	-8.93% (inactive)
COc1ccc(C(=O)NCCC2=CCCCC2)cc1[N+](=O)[O-]	107% (inactive)	104% (inactive)	106% (inactive)	114% (inactive)	106% (inactive)	62.5	194% (inactive)	12.3% (inactive)	99.5% (inactive)	1% (inactive)	-5.02% (inactive)	15.5% (inactive)	-2.15% (inactive)	97.5% (inactive)	1.08 (active)	5% (inactive)	-3.11% (inactive)
CC[N+](C)(C)c1cccc(O)c1	103% (inactive)	99.3% (inactive)	112% (inactive)	97.3% (inactive)	102% (inactive)	57.5	123% (inactive)	-0.45% (inactive)	90.1% (inactive)	56% (active)	-3.94% (inactive)	-0.12% (inactive)	-0.97% (inactive)	103% (inactive)	-0.17 (inactive)	-7% (inactive)	7.09% (inactive)
Cc1ccc(Cl)c(OCCCN(C)Cc2ccccc2)c1	100% (inactive)	96.6% (inactive)	98.3% (inactive)	106% (inactive)	106% (inactive)	64.5	161% (inactive)	13.4% (inactive)	95% (inactive)	2% (inactive)	-6.56% (inactive)	0.6% (inactive)	0.72% (inactive)	112% (inactive)	-0.26 (inactive)	19% (inactive)	-6.96% (inactive)
